Measured values reported in PubChem BioAssay.
Results filed as inconclusive are left out. Active and inactive are the calls of the source.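 How the source made its calls, unless noted: active means viability at or below 30% in both replicate assays; inconclusive means viability at or below 30% in just one of the two assays; inactive means the rest.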

How the values were obtained:
[1] = Her2 expression decrease, cell viability multiplex – SKBR3 breast tumor cells, AlphaScreen, ATP viability, primary screen (AID 461;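 active means Her2 level under about 52% in both replicate screens, with viability over 70% of control, limit read from the data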;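 on Her2 level: lower value means less Her2 protein in the cells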;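 on viability: percent of carrier control wells set as 100% viability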); details: SKBR3 Her2 protein level, 18-24 h, measured here: SKBR3 viability, ATP luminescence, at 10 µM
[2] = molecular target: Receptor tyrosine-protein kinase erbB-2 (Homo sapiens) (UniProt P04626); experiment: as above; details: 18-24 h, at 10 µM, stronger effect = lower value
Chain of Receptor tyrosine-protein kinase erbB-2 (Homo sapiens) (P04626 whole entry, looked up): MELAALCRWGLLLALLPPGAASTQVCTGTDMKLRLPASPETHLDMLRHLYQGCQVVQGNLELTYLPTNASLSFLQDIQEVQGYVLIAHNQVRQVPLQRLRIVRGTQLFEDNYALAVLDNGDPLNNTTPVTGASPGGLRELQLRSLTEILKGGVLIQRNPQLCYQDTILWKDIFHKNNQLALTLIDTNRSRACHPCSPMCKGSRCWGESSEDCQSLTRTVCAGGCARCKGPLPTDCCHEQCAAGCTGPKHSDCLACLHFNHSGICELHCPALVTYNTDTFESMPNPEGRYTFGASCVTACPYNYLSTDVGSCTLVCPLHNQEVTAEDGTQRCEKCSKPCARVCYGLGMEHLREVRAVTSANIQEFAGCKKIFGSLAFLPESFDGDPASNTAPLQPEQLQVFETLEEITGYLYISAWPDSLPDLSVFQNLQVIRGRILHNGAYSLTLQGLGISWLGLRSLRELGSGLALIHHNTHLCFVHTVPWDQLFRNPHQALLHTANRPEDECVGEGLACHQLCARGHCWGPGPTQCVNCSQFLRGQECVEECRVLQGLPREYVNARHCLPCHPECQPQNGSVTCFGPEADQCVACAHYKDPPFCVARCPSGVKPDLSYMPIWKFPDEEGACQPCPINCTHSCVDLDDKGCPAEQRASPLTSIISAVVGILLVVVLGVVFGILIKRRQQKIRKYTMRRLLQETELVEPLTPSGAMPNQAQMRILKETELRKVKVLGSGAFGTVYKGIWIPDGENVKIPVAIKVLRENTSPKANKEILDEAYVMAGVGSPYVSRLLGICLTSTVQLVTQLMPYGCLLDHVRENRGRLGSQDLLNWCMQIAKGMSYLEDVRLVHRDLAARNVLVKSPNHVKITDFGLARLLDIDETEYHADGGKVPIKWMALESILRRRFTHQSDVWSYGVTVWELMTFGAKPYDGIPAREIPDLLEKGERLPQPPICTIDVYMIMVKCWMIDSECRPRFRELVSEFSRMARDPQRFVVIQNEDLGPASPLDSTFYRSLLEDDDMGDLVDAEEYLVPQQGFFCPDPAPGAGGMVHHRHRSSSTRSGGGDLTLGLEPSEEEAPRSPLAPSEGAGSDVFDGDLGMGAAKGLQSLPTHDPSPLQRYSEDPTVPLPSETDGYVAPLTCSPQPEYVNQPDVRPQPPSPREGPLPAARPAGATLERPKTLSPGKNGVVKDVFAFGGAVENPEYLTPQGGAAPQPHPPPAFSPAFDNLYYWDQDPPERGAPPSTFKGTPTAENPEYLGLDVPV

[3] = reduced viability of SK-BR-3 breast cancer cells – cell-based, 24 h, human, pilot screen (AID 572;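 active means viability at or below 10% of carrier control in both of two separate runs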;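 further: compound exposure lasted between 18 and 24 h rather than exactly 24 h; 100% = carrier-treated control wells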); details: SK-BR-3 viability, CellTiter-Glo luminescence, at 10 µM, stronger effect = lower value
[4] = HUVEC growth inhibition – cell-based, human, primary screen (AID 575); details: HUVEC proliferation, CellTiter-Glo luminescence, 72 h; at 10 µM; stronger effect = lower value;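 further: 100% = median of untreated cell wells with 0.1% DMSO on each plate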
[5] = H69AR cell proliferation blockers – human, duplicate replicates, primary screen (AID 580;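 active means viability at or under a set limit in both replicates, limit being median viability minus 3 SD, cut at about 48% in these data, passing the limit was not always enough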;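 further: 100% = mean luminescence of untreated wells and 0% = no signal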); details: H69AR lung tumor cells viability, ATP luminescence, 72 h; at 10 µM; stronger effect = lower value
[6] = MRP1 drug-resistance reversers in H69AR cells – cell-based, doxorubicin co-treatment, pilot screen (AID 601;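 active means viability loss from added drug above about 55%, and viability with drug at most 40%, in both replicates, limit read from the data, passing the limit was not always enough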); details: CellTiter-Glo, 72 h, at 10 µM; for differential viability (reversal): stronger effect = higher value
[7] = yeast transport mutant growth inhibition pilot in 384-well plates, post-Golgi transport modulator project (AID 636; in the data active means inhibition above about 31%); details: absorbance 615 nm, about 18 h, stronger effect = higher value
[8] = growth suppression of yeast trafficking mutant, preliminary HTS, modulators of trafficking downstream of Golgi apparatus project, 1536-format plate, OD 615 nm (AID 637; in the data active means inhibition above about 30%); details: yeast transport mutant growth, absorbance 615 nm, 18 h; stronger effect = higher value
[9] = S. cerevisiae growth inhibition in permissive medium (OD615), pilot counter-assay for S. cerevisiae lifespan shortening project, permissive growth control (AID 705;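 active means growth inhibition above 25% in both replicates, a cutoff set 3 SD above the mean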); details: OD615, 24 h, at 10 µM, stronger effect = higher value
[10] = S. cerevisiae growth inhibition in restrictive medium, OD615, pilot screen, restrictive growth control, yeast lifespan reduction project (AID 706;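 active means growth inhibition above a set limit, 3 SD over mean compound inhibition, in both replicates, cut at about 43% in these data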;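 further: modified DeaD lifespan yeast strain shifted to restrictive glucose medium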); details: OD615, 48 h, at 10 µM, stronger effect = higher value
[11] = doxorubicin toxicity protection in MRP-1 cells – H69AR cells, CellTiter-Glo, duplicate, MRP-1 activator project, pilot screen (AID 807;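 active means viability increase at or above a cutoff of the median across tested compounds plus 3 SD, cut at about 8.5% in these data, passing the limit was not always enough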;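 further: compound pretreatment 18-22 h then 72 h combined with doxorubicin; 0% = doxorubicin alone and 100% = vehicle without doxorubicin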); details: H69AR viability with doxorubicin, CellTiter-Glo luminescence; at 10 µM; stronger effect = higher value
[12] = viability of HCT116 without oncogenic beta-catenin – human colon tumor cells, pilot screen (AID 823;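 active means cell viability at or below a set limit in both duplicate runs, the limit being the all-compound median minus 4 SD, cut at about 23% in these data, passing the limit was not always enough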;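 further: 0% = wells killed by 20 µM Hyamine and 100% = untreated DMSO cell wells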); details: HCT116 beta-catenin knockout viability, CellTiter-Glo, 60 h; at 10 µM; stronger effect = lower value
[13] = viability of PTEN-null HCT116 cells – cell-based, HCT116 clonal line, CellTiter-Glo, pilot screen (AID 824;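 active means viability at or below 27.92% in each of two runs, the all-compound median minus 4 SD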;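 further: 0% = 20 µM Hyamine control and 100% = vehicle cell control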); details: HCT116 PTEN-deleted viability, 60 h, at 10 µM, stronger effect = lower value
[14] = RAM pathway blockade in budding yeast – dse1pr::URA3 reporter, 5-FOA selection, pilot screen (AID 869;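 active means inhibition over a set limit, the all-compound mean plus 3 SD, in both replicate runs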;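 further: 0% = DMSO wells with no growth and 100% = 10 µM 1-NA-PP1 with full growth; RAM network block rescues cells from 5-FOA so hits raise OD615 growth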); details: S. cerevisiae dse1pr::URA3 5-FOA growth, OD615, 2 d; at 10 µM; stronger effect = higher value; strain carries analog-sensitive mutant Cbk1 kinase
[15] = RAM signaling pathway blockade in yeast – S. cerevisiae, Pdr1DBD-CYC8 efflux-inhibited sensitized strain, primary screen (AID 1298;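 active means RAM network inhibition above 8.4% in each of two replicates, 3 SD over the compound average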;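 further: 0% = DMSO untreated cells without growth and 100% = 10 µM 1-NA-PP1 full growth; higher means more yeast growth rescued from 5-FOA killing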); details: S. cerevisiae cbk1-as DSE1-URA3 strain, 5-FOA growth OD615, 2 d; at 50 µM; stronger effect = higher value
[16] = H69AR cells + 2 uM doxorubicin, measured here: viability with 2 uM doxorubicin, stronger effect = lower value
[17] = H69AR cells, compound alone cytotoxicity

Row | Compound | viability [1] | Her2 level [2] | viability [3] | viability [4] | viability [5] | differential viability (reversal) ([6]; H69AR cells + 2 uM doxorubicin) | viability [6, 16] | viability [6, 17] | inhibition [7] | inhibition [8] | growth inhibition [9] | growth inhibition [10] | viability increase [11] | viability [12] | viability [13] | inhibition [14] | RAM network inhibition [15]
1 | COc1cccc(-n2c(SCC(=O)Nc3cc(C)on3)nc3c([nH]c4ccccc43)c2=O)c1 | 76% | 90.5% (inactive) | 76% (inactive) | 61.5% (inactive) | 66.4% (inactive) | -16.2% (inactive) | 82.6% | 66.4% | -4.53% (inactive) | -0.67% (inactive) | -3.05% (inactive) | -0.53% (inactive) | -4.78% (inactive) | 82% (inactive) | 73.8% (inactive) | 2.33% (inactive) | 1.62% (inactive)
2 | COc1ccccc1NC(=O)N(C1CCCC1)C1CCN(C(C)=O)CC1 | 77.5% | 89.5% (inactive) | 77.5% (inactive) | 112% (inactive) | 88.3% (inactive) | 0.61% (inactive) | 87.6% | 88.3% | 0.77% (inactive) | -8.83% (inactive) | -2.26% (inactive) | -27.4% (inactive) | -2.01% (inactive) | 92.4% (inactive) | 94.7% (inactive) | 0.72% (inactive) | 5% (inactive)
3 | CN(C)CCCN1C(=O)CSC1c1ccccc1 (stereo not drawn) | 100% | 99% (inactive) | 100% (inactive) | 91.6% (inactive) | 94.4% (inactive) | 4.35% (inactive) | 90.1% | 94.4% | -4.67% (inactive) | -1.83% (inactive) | -2.19% (inactive) | -1.53% (inactive) | -0.9% (inactive) | 104% (inactive) | 101% (inactive) | 1.47% (inactive) | 0.73% (inactive)
4 | NC(=O)CSc1cn(CCNC(=O)c2cccs2)c2ccccc12 | 99.5% | 92.5% (inactive) | 99.5% (inactive) | 99.4% (inactive) | 93.4% (inactive) | 1.49% (inactive) | 91.9% | 93.4% | -4% (inactive) | -2.83% (inactive) | -14.1% (inactive) | -28% (inactive) | -0.44% (inactive) | 107% (inactive) | 94.8% (inactive) | 1.34% (inactive) | 5.84% (inactive)
5 | Cc1ccc(C(=O)NC(Cc2c[nH]c3ccccc23)C(=O)O)o1 (stereo not drawn) | 95.5% | 130% (inactive) | 95.5% (inactive) | 87.3% (inactive) | 88.9% (inactive) | 1.82% (inactive) | 87.1% | 88.9% | 1.95% (inactive) | -5% (inactive) | 1.54% (inactive) | -2.65% (inactive) | -3.09% (inactive) | 96.2% (inactive) | 96.4% (inactive) | 1.82% (inactive) | 6.26% (inactive)
6 | Cc1ccc(-c2cc(C(F)(F)F)n3nc(C(=O)N4CCCC4)cc3n2)cc1 | 101% | 84.5% (inactive) | 101% (inactive) | 108% (inactive) | 111% (inactive) | 11.3% (inactive) | 100% | 111% | -0.68% (inactive) | 3.65% (inactive) | -13.3% (inactive) | 1.45% (inactive) | -2.2% (inactive) | 96.9% (inactive) | 89% (inactive) | 1.95% (inactive) | 4.14% (inactive)
7 | CCOC(=O)C1CCN(Cc2ccc(OC)c(C)c2OC)CC1 | 88.5% | 97.5% (inactive) | 88.5% (inactive) | 108% (inactive) | 86.9% (inactive) | 3.22% (inactive) | 83.7% | 86.9% | -2.4% (inactive) | -7.1% (inactive) | -2.98% (inactive) | 2.96% (inactive) | -4.57% (inactive) | 78.3% (inactive) | 80.3% (inactive) | 1.16% (inactive) | 1.41% (inactive)
8 | Cc1ccccc1Cn1cc(/C=N/n2cnnc2)c2ccccc21 | 100% | 99.5% (inactive) | 100% (inactive) | 68.7% (inactive) | 95.4% (inactive) | 13.3% (inactive) | 82% | 95.4% | -2.6% (inactive) | 4.83% (inactive) | 7.88% (inactive) | 23.3% (inactive) | -4.78% (inactive) | 67.8% (inactive) | 61.6% (inactive) | 1% (inactive) | -0.25% (inactive)
9 | CCOC(=O)C(C)(C)Sc1nc2c(cnn2-c2ccc(Cl)cc2)c(=O)[nH]1 | 76% | 91% (inactive) | 76% (inactive) | 64.4% (inactive) | 81.9% (inactive) | -3.56% (inactive) | 85.4% | 81.9% | -2.05% (inactive) | 2.5% (inactive) | -5.47% (inactive) | -0.62% (inactive) | -2.17% (inactive) | 91.9% (inactive) | 78.2% (inactive) | 1.89% (inactive) | 6.14% (inactive)
10 | CCOC(=O)CSc1nnc(Cn2c(=O)sc3ccccc32)n1C | 96% | 94% (inactive) | 96% (inactive) | 87% (inactive) | 96.7% (inactive) | 11.1% (inactive) | 85.5% | 96.7% | 3.33% (inactive) | -2.5% (inactive) | 1.56% (inactive) | 7.89% (inactive) | 1.76% (inactive) | 107% (inactive) | 106% (inactive) | 0.27% (inactive) | 3.51% (inactive)
11 | COc1ccc(S(=O)(=O)N2CCN(c3ccc(C)cc3C)CC2)cc1OC | 94.5% | 93.5% (inactive) | 94.5% (inactive) | 73.8% (inactive) | 97.2% (inactive) | -0.96% (inactive) | 98.2% | 97.2% | -5.87% (inactive) | 2.5% (inactive) | 0.1% (inactive) | 4.36% (inactive) | -0.07% (inactive) | 50.6% (inactive) | 72.2% (inactive) | 2.41% (inactive) | 1.74% (inactive)
12 | Cc1ccc(C)c(C(=O)CC2(O)C(=O)N(C)c3ccccc32)c1 (stereo not drawn) | 112% | 113% (inactive) | 112% (inactive) | 105% (inactive) | 92.2% (inactive) | 10.1% (inactive) | 82.1% | 92.2% | -4.68% (inactive) | -1.5% (inactive) | -8.69% (inactive) | -12.9% (inactive) | -0.65% (inactive) | 107% (inactive) | 97.2% (inactive) | 3.41% (inactive) | -0.11% (inactive)
13 | CC(C)(C)NC(=O)CC(CC(=O)O)c1ccccc1 (stereo not drawn) | 112% | 117% (inactive) | 112% (inactive) | 110% (inactive) | 88.5% (inactive) | -8.51% (inactive) | 97% | 88.5% | -4.27% (inactive) | 7.67% (inactive) | -11.7% (inactive) | 3.69% (inactive) | -0.99% (inactive) | 106% (inactive) | 101% (inactive) | 2.61% (inactive) | -1.67% (inactive)
14 | CCN1CCN(Cc2nc3c(c(=O)n(C)c(=O)n3C)n2CC(=O)c2ccccc2)CC1 | 100% | 108% (inactive) | 100% (inactive) | 95.5% (inactive) | 98.5% (inactive) | 2.67% (inactive) | 95.8% | 98.5% | -4.13% (inactive) | -0.33% (inactive) | 5% (inactive) | -14% (inactive) | -1.56% (inactive) | 100% (inactive) | 105% (inactive) | 1.33% (inactive) | 3.98% (inactive)
15 | COC(=O)Cn1ncc2c(C)n(Cc3ccccc3)c(C)c2c1=O | 122% | 112% (inactive) | 122% (inactive) | 107% (inactive) | 96% (inactive) | 7.04% (inactive) | 88.9% | 96% | -3.73% (inactive) | 2% (inactive) | -7.07% (inactive) | -6.09% (inactive) | 2.78% (inactive) | 100% (inactive) | 96.7% (inactive) | 0.365% (inactive) | 2.88% (inactive)
16 | O=C(c1cccs1)N1CCc2ccccc21 | 110% | 82% (inactive) | 110% (inactive) | 83% (inactive) | 94% (inactive) | 14.6% (inactive) | 79.5% | 94% | -5.47% (inactive) | 0.97% (inactive) | 1.98% (inactive) | 1.57% (inactive) | -1.9% (inactive) | 96.3% (inactive) | 95.8% (inactive) | 1.48% (inactive) | 1.66% (inactive)
17 | CN(CCCNC(=O)c1cn(C)c2ccc(S(=O)(=O)N(C)C)cc2c1=O)c1ccccc1 | 85.5% | 90% (inactive) | 85.5% (inactive) | 98.3% (inactive) | 87.7% (inactive) | 17.1% (inactive) | 70.6% | 87.7% | 0.38% (inactive) | -1% (inactive) | 1.83% (inactive) | -0.125% (inactive) | -3.8% (inactive) | 94.8% (inactive) | 85% (inactive) | 0.395% (inactive) | 7.85% (inactive)
18 | CCOC(=O)C1=C(C)NC(=O)NC1c1ccc(OCCO)c(OC)c1 (stereo not drawn) | 92.5% | 85% (inactive) | 92.5% (inactive) | 96.6% (inactive) | 92.1% (inactive) | -1.96% (inactive) | 94.1% | 92.1% | -6.08% (inactive) | -2.3% (inactive) | 1.63% (inactive) | 1.81% (inactive) | -1.65% (inactive) | 102% (inactive) | 100% (inactive) | 1.9% (inactive) | -1.29% (inactive)
19 | Cc1noc(C(=O)Nc2ccc3c(c2)OCO3)c1Cl | 84.5% | 75% (inactive) | 84.5% (inactive) | 51.4% (inactive) | 96.9% (inactive) | -0.25% (inactive) | 97.2% | 96.9% | -4.13% (inactive) | 1.67% (inactive) | -0.74% (inactive) | 6.31% (inactive) | -3.47% (inactive) | 95.9% (inactive) | 89.7% (inactive) | 2.92% (inactive) | 5.2% (inactive)
